# Target: KLF9
# Experiment: pooled miR-30 sensor sort-seq; sequence = guide strand
# Conditions: shRNA
# Further: reference of the scale not given here.
row,Sequence,sensor-assay potency score (higher = more potent)
1,TTGATCTTAGGCTACAATGTGC,-0.659
2,TTCTGTAATTGTAACTACCAAA,-0.904
3,TTGCAAAACACTACCCTCCTTC,-0.0123
4,TAACTTATTCATCCTCTGCATT,-0.919
5,TTAGTGTTCAATGAACTCTAGT,-0.32
6,TTAATCTCAAAAGTTAACGTGA,0.201
7,TATCTTGATATAGTAAATCTAA,-0.625
8,TTCGATCGCTTGATCATGCTGG,0.623
9,TTAAACACCTGCAATAGTCTTT,0.257
10,TTCTTTCTTTTTAAACACCTGC,-0.453
11,TAGTAGTCCTATTTGAACCATA,-0.845
12,TTAAACAGTTGTAAAGATCAGT,-0.0225
13,TTTAGATGACAGATCATGCTGG,0.459
14,TTGTCTTTCACTGACTTTGCTT,-0.214
15,TTCAGGTCCAACAAGCTCTTGG,-0.253
16,TAAACAAAAATTACTATCCTGC,0.0439
17,TTTCTCGTGAGAAAACACTTTC,-0.637
18,TTACAAGTTAGCAAGTTGCTAG,-0.0943
19,TTTATATCCATCTAAGTGCTTG,-0.361
20,TACAGTGTTACAGATCATCTGA,0.728
21,TCTACATAACTCTTGCACCTGA,-0.302
22,TTCACCTGTATGCACTCTGTAA,-0.85
23,TTCTGTACTTAGTGTAACCTTT,-0.287

# Target: KLHL20
# Experiment: as above
# Conditions: shRNA
row,Sequence,sensor-assay potency score (higher = more potent)
1,TTGAACACTTGTTCTTCACTGC,0.569
2,TTGTTCTTCACTGCGAACGTTT,-0.688
3,TACATTTTGCATACCTACCTTT,-0.113
4,TTGAAAATTATTGTGCATCTTG,-0.295
5,TAATTGAGGACGTCTTTCCTGA,0.0524
6,TTTGTCTATGAATACAATGAGG,-1.57
7,TCTCCTGTAAACATAGCTCGGA,-0.114
8,TATGTTGGGTGAACTTGTCTGC,0.299
9,TTCTTCATCACTTTTGATGAGG,-0.804
10,TACAGCATAGATCATGTCCTGA,0.298
11,TTGTTTGTATAAAAGAACCAAG,-1.24
12,TCATCTACCAAGTCTCTGCATT,-0.755

# Target: KLHL24
# Experiment: as above
# Conditions: shRNA
row,Sequence,sensor-assay potency score (higher = more potent)
1,TATTTTTCTATCTCCTACCTAA,0.015
2,TTTACCATTACACACAGACATA,-1.69
3,ATAACATCTGTGAATAAGCGGC,-0.459
4,AAACTTTTCGCTTAGTTGCTGG,-0.446
5,TATGAATAGTCACACAGCCATG,-1.71

# — the OligoGym collection
